# Rows were chosen to be rich in hits. Some 9.5% of all compounds tested hit in one or more screens of this group.
# Tau FP inhib: tau fibrillization inhibition (FP); AID 1468; 280,000 compounds, 0.39% hits; Potency, µM (highest dose often 57.7 µM), for inactives: at the top dose activity, negative = inhibition, most hits filed as inhibitors; K18 P301L tau heparin fibrillization, Alexa594 FP, 6 h; P10636; further: nearly all actives have a fitted effect of over 55% in size
# Target sequence (P10636 561-689 P618L limits assumed): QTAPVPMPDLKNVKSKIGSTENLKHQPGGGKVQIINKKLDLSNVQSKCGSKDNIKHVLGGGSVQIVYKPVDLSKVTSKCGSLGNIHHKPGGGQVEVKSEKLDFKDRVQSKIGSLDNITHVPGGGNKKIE
#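 Heparin (20 uM) drove fibril formation of recombinant tau K18 P301L, 15 uM unlabeled with 0.24 uM Alexa 594 label, for 6 hr at 37 C in 100 mM sodium acetate pH 7. Fluorescence polarization (555/632 nm) read 1 hr after 30 uM ThT.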
# ALDH1A1 block: inhibitors of human aldehyde dehydrogenase 1A1; P00352; Purified ALDH1A1, NADH fluorescence, propionaldehyde substrate; Potency, µM (highest dose often 75.3 µM), for inactives: top-dose activity, negative = inhibition, usual class: inhibitors; 220,000 compounds, 7.3% hits; active means well fitted inhibition curve with a large enough effect, not every such curve was filed as active; inconclusive means small, poorly fitted or top-dose-only effect, or another doubt; inactive means no such curve, though single readings can be large or run the other way;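 further: plate controls were no enzyme wells and a reference inhibitor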
# Target sequence (P00352 whole entry, looked up): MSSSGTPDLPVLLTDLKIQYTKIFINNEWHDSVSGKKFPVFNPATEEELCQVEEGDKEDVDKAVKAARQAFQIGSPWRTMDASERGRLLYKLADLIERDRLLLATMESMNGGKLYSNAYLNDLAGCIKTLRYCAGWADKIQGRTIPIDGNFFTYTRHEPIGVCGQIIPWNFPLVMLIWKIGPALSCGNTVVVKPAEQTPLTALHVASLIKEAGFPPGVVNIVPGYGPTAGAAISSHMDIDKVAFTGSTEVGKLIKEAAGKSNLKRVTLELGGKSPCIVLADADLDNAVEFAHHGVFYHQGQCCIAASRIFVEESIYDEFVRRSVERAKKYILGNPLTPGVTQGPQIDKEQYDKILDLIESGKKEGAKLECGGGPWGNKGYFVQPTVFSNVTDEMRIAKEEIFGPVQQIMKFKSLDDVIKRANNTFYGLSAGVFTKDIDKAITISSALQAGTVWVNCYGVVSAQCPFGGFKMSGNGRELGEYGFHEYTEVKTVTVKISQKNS
# NPSR antagonist: antagonists of human neuropeptide S receptor cAMP signaling; CHO-NPSR cells, cAMP TR-FRET, antagonist mode; AID 1461; Potency, µM (top dose mostly 38.3 µM), for inactives: at the top dose activity change, negative = inhibition, hits mostly inhibitors; Q6W5P4; 220,000 compounds, 1% hits; further: nearly all actives have a fitted effect of over 50% in size
# Tau fluor counter: counter-screen for tau fibril formation inhibitors; tau K18 P301L Alexa594 fluorescence, heparin fibrillization; Potency, µM (top dose mostly 57.7 µM), inactives show at the top dose activity change, negative = decrease; 280,000 compounds, 0.93% hits; further: nearly all actives have a fitted effect of over 55% in size
#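 Human tau K18 P301L (15 uM unlabeled, 0.24 uM Alexa 594-labeled) in 100 mM sodium acetate pH 7 with 20 uM heparin, 6 hr at 37 C. ThT 30 uM added, 1 hr ambient; Alexa 594 FP and total fluorescence read at 555/632 nm.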
# HPGD block: HPGD (human) dehydrogenase inhibition; P15428; purified HPGD, NADH fluorescence kinetic, PGE2 substrate; Potency, µM, for the others: top-dose activity change, negative = inhibition, actives largely listed as inhibitors; 150,000 compounds, 4.3% hits; AID 894; active means well fitted inhibition curve with a large enough effect, not every such curve was filed as active; inconclusive means small, poorly fitted or top-dose-only effect, or another doubt; inactive means no such curve, though single readings can be large or run the other way
#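 NADH formation kinetics: reaction with 30 uM PGE2 and 1 mM NAD+ (final), 20 nM enzyme, Tris-HCl pH 8 with Tween 20, after 15 min compound preincubation at room temperature. Fluorescence change, last versus first of five reads.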
# Tau fibril ThT: tau fibrillization inhibition (ThT binding) | P10636 | recombinant tau K18 P301L (four-repeat tau fragment), heparin-induced fibrillization, ThT fluorescence | Potency, µM (titrated, usually from 57.4 µM), without a hit: at the top dose activity, negative = inhibition, hits mostly inhibitors | 270,000 compounds, 2.1% hits | AID 1460; further: nearly all actives have a fitted effect of over 55% in size
#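 Heparin-induced fibrillization of the P301L-mutant K18 repeat-domain fragment of human tau was followed by ThT binding in quantitative high-throughput format.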
# * = called active by the depositor; ? = inconclusive; . = not tested or not shown; [ ] = remark or other dose. Unless noted, the call rests on the fitted dose curve; in most records, active means well fitted curve in the direction sought with a large enough effect; inconclusive means small, poorly fitted or top-dose-only effect, or another doubt; inactive means no such curve, though single readings can be large; an effect the other way counts as inactive or inconclusive. Unless noted, on the % scale 0 is the no-effect control and ±100 the full control effect; potency means the concentration at half of the fitted maximal effect.
SMILES,Tau FP inhib,ALDH1A1 block,NPSR antagonist,Tau fluor counter,HPGD block,Tau fibril ThT
Cc1nn2c(CN(C(=O)COc3ccccc3)c3ccccc3)nnc2c2ccccc12,-5%,11µM*,3%,-3%,-22%,-8%
O=C1CCC[C@@H](C(C(=O)OCc2ccccc2)C(=O)OCc2ccccc2)C1,0%[11.6 µM],-23%[13.5 µM],.,-6%[11.6 µM],.,-1%[11.5 µM]
COc1ccc(O[C@H]2C=C[C@@H](c3ccccc3)O[C@H]2COC(=O)CC/C(C)=N\O[C@@H](C)CN2CCCc3nc(C)c(C)cc32)cc1,0%[11.6 µM],-10%[13.5 µM],.,-10%[11.6 µM],.,-11%[11.5 µM]
CCN(CC)C(=S)SCC(=O)NC12CC3CC(CC(C3)C1)C2,-2%,4.5µM*,-15%,1%,14µM*,-12%
CC(C)N1CSC(=S)N(Cc2ccccc2)C1,-5%,?,?,-4%,.,-7%
NCCC[C@@H](CC(=O)N[C@@H]1CCCC[C@H]1C(=O)N[C@H](CC(=O)N[C@@H](CCC(=O)O)CC(=O)O)Cc1ccccc1)NC(=O)C[C@H](Cc1c[nH]c2ccccc12)NC(=O)[C@@H]1CCCC[C@H]1N,-5%,-7%,.,-7%,-5%,-11%
N#CC1=C(N)NC(SCc2ccccc2)=C(C#N)C12CCCCC2,6%,13µM*,-15%[46.1 µM],?,-27%,-14%
CC1Cc2ccccc2N1C(=O)CSc1nnnn1C(C)C (centres undefined),-2%,28µM*,-12%[46.1 µM],-6%,-6%,6%
COc1ccc(NC(=O)c2ccc(COCC(F)(F)F)cc2)cc1OC,4%,7%,2%,-21%,-5%,?
O=C1/C(=C/c2ccc(O)c(O)c2)Oc2cc(O)ccc21,4%,.,-8%,?,.,14µM*
O=[N+]([O-])c1ccc(/C([O-])=C(/C(=S)NCc2ccco2)[n+]2ccccc2)cc1,?,7.9µM*,-7%,-21%,.,25µM*
CCCCn1c(CCC)nc([N+](=O)[O-])c1Sc1ccc(Cl)cn1,6%,7.1µM*,-24%[46.1 µM],-17%,-15%,?
O/N=C(\c1ccc(Cl)cc1Cl)c1ncc(C(F)(F)F)cc1Cl,-14%,?,?,?,25µM*,?
COc1ccc(C(C)=O)cc1COC(=O)c1cnc(Cl)c(Cl)c1,-1%,1.4µM*,-31%,-8%,.,-17%
Cc1ccc(Cl)cc1N(C)C(=O)c1noc2c1CCCCC2,-7%,.,.,-11%,.,-6%
CCCCN(c1ccccc1)c1ncnc2c1cnn2-c1ccc(Cl)cc1,-9%,.,.,-19%,.,-16%
O=C(O)c1ccc(N/N=C/c2ccc(OC(=O)c3cccc(Cl)c3)cc2)cc1,?,.,-18%,?,.,13µM*
C[C@@H](CCCCC(=O)Nc1ccc(C(F)(F)F)cc1)NCCc1cnc[nH]1,2%,2%,.,-5%,4%,-3%
Cc1ccc(C(=O)/C=C/c2cn(CN3CCN(C)CC3)c3ccccc23)cc1,-9%,?,?,14µM*[quencher],?,?
COc1ccc(N2CC(NC(=O)COc3ccc(F)cc3)CC2=O)cc1OC (centres undefined),-7%,.,.,-3%,.,-5%
O=C(Cn1c(=O)n(-c2ccccc2)c(=O)c2sc3ccccc3c21)NC1CCCC1,-7%,.,.,-16%,.,-5%
COc1ccc(Br)cc1C1CC(=O)N2CN(Cc3ccccc3)CSC2=C1C#N (centres undefined),?,0.11µM*,-13%[46.1 µM],-21%,7.1µM*,28µM*
COc1cc(NC(=O)COC(=O)c2n[nH]c3ccccc23)c(C)cc1[N+](=O)[O-],13%,3%,-10%,-21%,.,?
CC1(C)NC(=O)N(CCCCOc2ccc3ccccc3c2Cl)C1=O,-2%,18µM*,-12%[46.1 µM],-24%,-28%,-8%
Oc1ccc(N=Cc2ccc(O)c(O)c2)cc1,8.9µM*,13µM*,-16%[46.1 µM],?,28µM*,3.2µM*
SMILES,Tau FP inhib,ALDH1A1 block,NPSR antagonist,Tau fluor counter,HPGD block,Tau fibril ThT
Cc1cccc[n+]1C1C(c2ccccc2)C(C#N)=C(C(=C=[N-])C#N)NC1(O)C1CC1 (centres undefined),?,?,16%[46.1 µM],?,-17%,18µM*
O=C(CC(Nc1ccccc1)C(=O)O)c1ccccc1 (centres undefined),-10%,1.8µM*,-21%[46.1 µM],-6%,-12%,?
Cc1cc(C(=O)COC(=O)c2cccn2C)c(C)n1Cc1ccco1,4%,25µM*,-23%,-15%,.,-16%
Cc1nn(CC(=O)Nc2ccc(Cl)cn2)c(C)c1Br,-5%,-10%,6%,-12%,-5%,-10%
O=C(O)c1ccc(N2C(=O)/C(=C/C=C/c3ccccc3)SC2=S)cc1,3%,?,-36%,-3%,.,?
Cc1cc(N2CCC(C)CC2)c(F)cc1[N+](=O)[O-],-6%,10µM*,-6%[46.1 µM],-9%,-15%,-13%
O=C(c1ccccc1)c1ccc(N2CCNCC2)cc1,-7%,28µM*,-8%[46.1 µM],-9%,-6%,-11%
COc1cc(C(=O)NC(=S)Nc2ccccc2[N+](=O)[O-])cc(OC)c1OC,0%,18µM*,-14%,-12%,.,-8%
CCCCCCN(C(=O)CCCCCN1C(=O)NC(c2ccc3ccccc3c2)C(C(=O)OCc2ccccc2)=C1C)C(C(=O)NCCCC)c1ccc(OCC(=O)OC)c(C(=O)OC)c1 (centres undefined),3%,-8%,.,-14%,-12%,?
CCCCCCCCOC(=O)CCc1c(C)[nH]c(=S)[nH]c1=O,-2%,2µM*,-24%[46.1 µM],-8%,-9%,-19%
CCCOC(=O)CC1C(=O)NCCN1C(=O)OC(C)(C)C (centres undefined),-13%,-1%,-25%,-9%,.,-4%
COc1ccc(/C=N/NC(=O)c2cccc([N+](=O)[O-])c2)cc1OC(=O)c1ccc(C)cc1,-1%,?,-25%[46.1 µM],?,-9%,-11%
C/C=C/C(=O)Nc1cccc(C2=NOC3(C2)C[C@@H](C(N)=O)N(C(=O)C(c2ccccc2)c2ccccc2)C3)c1 (some centres undefined),17%,.,-3%,-16%,.,-13%
CCOC(=O)C(C(C)=O)c1c(Br)c(O)c(O)c2c(C(=O)c3ccc(C)cc3)coc12 (centres undefined),5%,-3%,?,-12%,7.9µM*,?
CC(=O)c1cnn(-c2c(Cl)cc(Cl)cc2Cl)c1C,3%,.,16%,-2%,.,1%
CCc1nnc(NC(=O)COc2ccccc2[N+](=O)[O-])s1,0%,-8%,-11%,6%,.,1%
COC(=O)c1ccc(C=O)cc1,.,8.9µM*,.,.,-11%,.
CCc1ccc(Nc2cc(C(=O)NCCCN3CCOCC3)c3ccccc3n2)cc1,?,3%,9%[46.1 µM],16µM*[quencher],-8%,?
COc1cc([N+](=O)[O-])cc(/C=N/N(CCC#N)C(C)=O)c1O,4%,10µM*,-18%,-1%,.,?
Cc1ccc(Cl)cc1N1CCN(C(=O)c2cc3c(-c4ccccc4F)nn(C)c3s2)CC1,-10%,.,.,-10%,.,-10%
CCOC(=O)C(=NCC1CCCO1)NNc1ccccc1Cl (centres undefined),11%,.,-13%,-25%,.,-5%
Oc1ccc2ccccc2c1N=Nc1ccccc1F,0%,.,5%,?,.,16µM*

# Bioassay records deposited in PubChem by National Center for Advancing Translational Sciences (NCATS).
